These results are taken from patent US20150152398, “Endoribonuclease and Methods of Use Thereof” (The Regents of the University of California, published 2015).

In the assay the target is T1, TtCas6A H37A (Thermus thermophilus HB8, H37A).
T1 chain: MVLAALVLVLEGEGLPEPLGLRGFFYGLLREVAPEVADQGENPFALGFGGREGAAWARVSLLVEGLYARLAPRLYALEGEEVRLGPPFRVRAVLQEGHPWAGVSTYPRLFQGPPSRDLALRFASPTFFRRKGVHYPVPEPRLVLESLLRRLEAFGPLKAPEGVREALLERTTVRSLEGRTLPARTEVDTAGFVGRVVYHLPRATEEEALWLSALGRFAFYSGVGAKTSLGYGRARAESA
The assay is described as follows: EMSA; Kd in FIG. 24D only. Conditions: chain copies: 2 inferred; label: 5'-32P (EMSA); hairpin; ssRNA. The text has this: FIG. 22 illustrates that TtCas6A and TtCas6B both cleave repeats R1 and R3 and retain their cleaved products. (A) Sequences and predicted secondary structures of T. thermophilus CRISPR repeats. Sites of cleavage are indicated with blue arrows. TtCas6e (TTHB192) cleaves repeat R2, while TtCas6A (TTHA0078) and TtCas6B (TTHB231) both cleave repeats R1 and R3. (B) Cleavage product binding affinities of TtCas6A and TtCas6B enzymes. Maltose binding protein (MBP)-fused TtCas6A or TtCas6B were bound to in 5′-radiolabelled, vitro transcribed R1 and R3 RNAs. Bound and unbound fractions were resolved by electrophoresis on a native polyacrylamide gel and visualized by phosphorimaging. The data for these and all subsequent binding assays were fit with standard binding isotherms (solid line). Error bars on each data point denote standard error of the mean (SEM) from three independent experiments. (C) Experiments to confirm single turnover. RNA cleavage assays were carried out at indicated protein:RNA ratios. RNA cleavage was monitored using denaturing polyacrylamide gel electrophoresis. The data from these and all subsequent endoribonuclease activity assays were fit with single exponential curves to yield first-order rate constants. (Top to bottom: FIG. 22A, SEQ ID NOs: 1, 2, 55).
To test the importance of the stem sequence for substrate RNA recognition by TtCas6A, a series of EMSAs was performed using R1 repeat-derived RNAs that carried single base pair substitutions (C-G→A-U). All mutant RNAs contained the complete 5′ segment and additional two nucleotides downstream of the cleavage site. Compared to the wild-type RNA, substitution of any of the four C-G base pairs in the stem led to about five-fold decrease in affinity (FIG. 24C). This is consistent with the observation that the lower three C-G base pairs are specifically read out by Arg129. The binding defect observed upon mutation of the closing (uppermost) base pair could be due to loss of stability of the stem-loop structure, which is determined by the closing base-pair (Serra et al, 1993). To further investigate the protein determinants of RNA binding, we tested the TtCas6A mutants H37A and R129A and performed binding assays using substrates R1 and R3 (FIG. 24D).
On to GUUGCAAGGGAUUGAGCCCCGUAAGGGGAUUGCGAC, for which the binding signal was ~70 fold lower affinity than WT.
On to GUUGCAAACCUCGUUAGCCUCGUAGAGGAUUGAAAC, for which the binding signal is ~90 fold lower affinity than WT.
